For some of these results: Potency and affinity values are given separately.
Assays:
Set-up in all cases: scale not given: direction of the effect not stated beside the values
[1] = molecular target: Protein translocase subunit SecA (Escherichia coli (strain K12)) (UniProt P10408); test: Assay to Identify E. coli SecA ATPase Inhibitors; type: functional; conditions: 30 µM
[2] = molecular target: T1, Ubiquitin-activating enzyme e1, putative (Leishmania donovani (strain BPK282A1)) (UniProt E9BSI1); test: Leishmania donovani Ubiquitin Activating Enzyme (LdE1); type: functional; conditions: 30 µM
T1 sequence (whole entry): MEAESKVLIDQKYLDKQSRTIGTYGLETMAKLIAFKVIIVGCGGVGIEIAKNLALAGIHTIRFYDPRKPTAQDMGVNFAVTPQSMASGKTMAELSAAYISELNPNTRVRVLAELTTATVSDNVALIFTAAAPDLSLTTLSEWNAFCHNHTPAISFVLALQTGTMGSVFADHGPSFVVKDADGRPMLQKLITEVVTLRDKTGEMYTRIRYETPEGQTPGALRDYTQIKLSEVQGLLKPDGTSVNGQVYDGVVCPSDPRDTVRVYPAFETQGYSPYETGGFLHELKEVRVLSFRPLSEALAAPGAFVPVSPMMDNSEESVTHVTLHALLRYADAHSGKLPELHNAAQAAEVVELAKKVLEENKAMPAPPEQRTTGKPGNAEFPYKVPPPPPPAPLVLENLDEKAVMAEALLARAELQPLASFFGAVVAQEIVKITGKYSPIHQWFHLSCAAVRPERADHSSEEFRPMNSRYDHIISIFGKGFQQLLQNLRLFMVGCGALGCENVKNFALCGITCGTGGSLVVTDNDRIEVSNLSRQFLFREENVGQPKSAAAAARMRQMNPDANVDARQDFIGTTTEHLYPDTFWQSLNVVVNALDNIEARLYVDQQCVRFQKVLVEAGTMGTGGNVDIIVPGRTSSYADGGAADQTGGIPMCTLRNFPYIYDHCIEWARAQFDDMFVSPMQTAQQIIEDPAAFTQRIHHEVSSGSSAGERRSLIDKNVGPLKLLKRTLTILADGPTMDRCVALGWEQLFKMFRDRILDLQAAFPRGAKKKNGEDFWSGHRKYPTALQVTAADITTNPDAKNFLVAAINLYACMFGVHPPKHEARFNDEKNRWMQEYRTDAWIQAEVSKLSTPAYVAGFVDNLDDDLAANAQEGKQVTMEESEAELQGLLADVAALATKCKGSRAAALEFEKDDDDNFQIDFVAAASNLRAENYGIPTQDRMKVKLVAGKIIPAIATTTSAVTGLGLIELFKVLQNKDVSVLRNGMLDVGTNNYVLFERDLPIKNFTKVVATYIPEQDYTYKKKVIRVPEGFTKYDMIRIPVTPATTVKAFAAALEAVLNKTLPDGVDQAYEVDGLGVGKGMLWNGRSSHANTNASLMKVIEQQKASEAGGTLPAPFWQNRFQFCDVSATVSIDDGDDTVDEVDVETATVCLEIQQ

[3] = molecular target: AMP-activated protein kinase, AMPK (Homo sapiens) (UniProt P54646+O43741+P54619+Q9UGJ0+Q9Y478+Q13131+Q9UGI9); test: AMP-dependent Kinase enzyme assay. An in vitro enzyme assay that detects ADP turnover that is directly proportional to AMPK activity. This uses naive AMPK that is activated during the assay with MK-8722; type: functional; conditions: 30 µM
[4] = molecular target: Sialic acid-binding Ig-like lectin 9 (Homo sapiens) (UniProt Q9Y336); test: Hs-Siglec9 ALPHAscreen SOP 20170721; conditions: 10 µM
Trypanosoma cruzi = test: Trypanosoma cruzi phosphomannomutase and mannose-1-phosphate guanylyltransferase assay; type: functional; conditions: 10 µM
[5] = molecular target: T2, Arginase-2, mitochondrial (Homo sapiens) (UniProt P78540); test: in vitro enzyme assay to detect the production of urea directly proportional to the activity of Arginase II; type: functional; conditions: 33.3 µM; further: in the data most compounds retested in dose-response had high values
T2 sequence (whole entry): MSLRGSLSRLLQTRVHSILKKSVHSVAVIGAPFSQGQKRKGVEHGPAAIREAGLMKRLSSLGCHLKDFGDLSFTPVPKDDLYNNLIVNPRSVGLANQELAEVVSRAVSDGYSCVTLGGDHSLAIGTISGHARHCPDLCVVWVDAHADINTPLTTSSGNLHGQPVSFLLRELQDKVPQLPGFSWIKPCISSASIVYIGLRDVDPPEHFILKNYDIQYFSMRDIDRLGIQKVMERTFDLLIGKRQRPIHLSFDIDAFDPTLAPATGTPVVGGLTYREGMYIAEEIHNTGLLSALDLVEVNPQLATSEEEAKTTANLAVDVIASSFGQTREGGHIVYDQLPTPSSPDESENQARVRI

[6] = molecular target: T3, Proteasome subunit beta (Trypanosoma cruzi) (UniProt O96673); test: Trypanosoma cruzi proteasome chymotrypsin-like activity (TcProtChymo) assay.; further: in the data most compounds retested in dose-response had high values; type: functional; conditions: 9.37 µM
T3 sequence (whole entry): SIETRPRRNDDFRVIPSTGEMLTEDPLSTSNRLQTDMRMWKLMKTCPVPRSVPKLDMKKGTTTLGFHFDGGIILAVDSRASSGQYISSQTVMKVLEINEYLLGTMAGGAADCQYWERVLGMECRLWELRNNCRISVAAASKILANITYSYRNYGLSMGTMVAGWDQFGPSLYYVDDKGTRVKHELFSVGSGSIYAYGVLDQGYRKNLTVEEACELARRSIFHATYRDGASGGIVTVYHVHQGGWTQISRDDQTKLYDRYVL

Homo sapiens = species on record: Homo sapiens; test: To identify inhibition of the IFN signalling (Jak-Stat) pathway via expression of an eGFP reporter gene under the control of an IFN-stimulated response element (ISRE) containing MxA promoter.; type: functional; conditions: 30 µM
[7] = molecular target: T4, Tyrosyl-tRNA synthetase, putative (Trypanosoma cruzi (strain CL Brener)) (UniProt Q4DSP6); test: Trypanosoma cruzi tyrosyl tRNA synthetase (TcYRS) _High Tyrosine SOP; type: functional; conditions: 30 µM; further: in the data most compounds retested in dose-response had high values
T4 sequence (whole entry): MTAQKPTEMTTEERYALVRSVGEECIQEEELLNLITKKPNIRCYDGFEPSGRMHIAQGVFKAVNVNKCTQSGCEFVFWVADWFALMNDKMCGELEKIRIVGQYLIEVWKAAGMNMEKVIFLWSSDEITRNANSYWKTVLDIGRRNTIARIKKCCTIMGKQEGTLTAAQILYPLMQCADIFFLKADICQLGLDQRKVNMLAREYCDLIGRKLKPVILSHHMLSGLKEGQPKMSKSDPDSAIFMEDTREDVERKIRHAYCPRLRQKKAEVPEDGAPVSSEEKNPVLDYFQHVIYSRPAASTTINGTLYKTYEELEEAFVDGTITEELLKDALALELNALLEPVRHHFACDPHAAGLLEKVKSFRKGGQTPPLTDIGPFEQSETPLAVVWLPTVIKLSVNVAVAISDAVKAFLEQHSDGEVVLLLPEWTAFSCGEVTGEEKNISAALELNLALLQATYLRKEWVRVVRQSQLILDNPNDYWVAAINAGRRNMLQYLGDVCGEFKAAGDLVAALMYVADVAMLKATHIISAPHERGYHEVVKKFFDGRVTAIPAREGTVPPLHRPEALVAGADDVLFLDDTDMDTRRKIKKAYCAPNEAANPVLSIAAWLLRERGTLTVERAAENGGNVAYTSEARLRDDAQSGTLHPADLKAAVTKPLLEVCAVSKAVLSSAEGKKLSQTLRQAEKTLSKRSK

[8] = molecular target: T4, Tyrosyl-tRNA synthetase, putative (Trypanosoma cruzi (strain CL Brener)); test: Trypanosoma cruzi tyrosyl tRNA synthetase (TcYRS) SOP; type: functional; conditions: 30 µM
[9] = molecular target: Chromo domain-containing protein 1 (Saccharomyces cerevisiae (strain ATCC 204508 / S288c) (Baker's yeast)) (UniProt P32657); test: ScCHD-1 Enzyme Inhibition Assay; type: functional; conditions: 30 µM; further: in the data most compounds retested in dose-response had high values
Sequence of Chromo domain-containing protein 1 (Saccharomyces cerevisiae (strain ATCC 204508 / S288c) (Baker's yeast)) (P32657 whole entry, the tested form may be a part): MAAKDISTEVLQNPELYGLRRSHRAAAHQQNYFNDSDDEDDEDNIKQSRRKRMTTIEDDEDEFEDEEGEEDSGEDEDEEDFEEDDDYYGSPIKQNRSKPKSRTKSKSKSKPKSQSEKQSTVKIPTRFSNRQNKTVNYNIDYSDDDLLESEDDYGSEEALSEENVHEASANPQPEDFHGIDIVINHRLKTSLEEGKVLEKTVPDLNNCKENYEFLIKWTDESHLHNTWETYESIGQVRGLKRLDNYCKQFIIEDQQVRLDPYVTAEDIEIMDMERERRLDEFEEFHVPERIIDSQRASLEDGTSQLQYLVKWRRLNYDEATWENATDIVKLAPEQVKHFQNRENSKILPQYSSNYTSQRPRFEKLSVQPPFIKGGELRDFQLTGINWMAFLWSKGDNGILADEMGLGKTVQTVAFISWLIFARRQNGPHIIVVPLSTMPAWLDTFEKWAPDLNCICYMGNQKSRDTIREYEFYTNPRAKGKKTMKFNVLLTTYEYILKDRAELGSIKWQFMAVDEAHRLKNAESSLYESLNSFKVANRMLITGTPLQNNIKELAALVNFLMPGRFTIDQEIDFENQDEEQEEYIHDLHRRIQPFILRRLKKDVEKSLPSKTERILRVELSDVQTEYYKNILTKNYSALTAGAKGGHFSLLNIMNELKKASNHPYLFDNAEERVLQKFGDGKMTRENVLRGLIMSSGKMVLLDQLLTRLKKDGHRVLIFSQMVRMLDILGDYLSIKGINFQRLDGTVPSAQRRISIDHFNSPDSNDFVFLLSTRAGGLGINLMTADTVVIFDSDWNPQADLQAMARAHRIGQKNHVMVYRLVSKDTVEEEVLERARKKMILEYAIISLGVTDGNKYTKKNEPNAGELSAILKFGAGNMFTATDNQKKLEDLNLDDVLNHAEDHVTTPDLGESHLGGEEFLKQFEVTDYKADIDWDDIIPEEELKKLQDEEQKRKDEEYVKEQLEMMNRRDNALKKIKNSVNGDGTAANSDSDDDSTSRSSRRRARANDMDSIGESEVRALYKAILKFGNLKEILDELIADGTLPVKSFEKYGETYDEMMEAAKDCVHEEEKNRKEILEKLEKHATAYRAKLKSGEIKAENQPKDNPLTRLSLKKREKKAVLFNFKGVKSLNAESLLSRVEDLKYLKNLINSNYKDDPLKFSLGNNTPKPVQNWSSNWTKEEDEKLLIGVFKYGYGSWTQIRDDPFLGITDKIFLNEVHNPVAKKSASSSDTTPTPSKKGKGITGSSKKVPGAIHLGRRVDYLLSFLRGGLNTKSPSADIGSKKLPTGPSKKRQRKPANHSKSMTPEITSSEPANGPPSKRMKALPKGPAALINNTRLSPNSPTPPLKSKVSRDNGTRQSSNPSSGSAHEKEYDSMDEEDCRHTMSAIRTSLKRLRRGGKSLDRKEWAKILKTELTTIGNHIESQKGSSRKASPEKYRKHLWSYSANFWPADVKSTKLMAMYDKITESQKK

Sequence of Protein translocase subunit SecA (Escherichia coli (strain K12)) (P10408 whole entry): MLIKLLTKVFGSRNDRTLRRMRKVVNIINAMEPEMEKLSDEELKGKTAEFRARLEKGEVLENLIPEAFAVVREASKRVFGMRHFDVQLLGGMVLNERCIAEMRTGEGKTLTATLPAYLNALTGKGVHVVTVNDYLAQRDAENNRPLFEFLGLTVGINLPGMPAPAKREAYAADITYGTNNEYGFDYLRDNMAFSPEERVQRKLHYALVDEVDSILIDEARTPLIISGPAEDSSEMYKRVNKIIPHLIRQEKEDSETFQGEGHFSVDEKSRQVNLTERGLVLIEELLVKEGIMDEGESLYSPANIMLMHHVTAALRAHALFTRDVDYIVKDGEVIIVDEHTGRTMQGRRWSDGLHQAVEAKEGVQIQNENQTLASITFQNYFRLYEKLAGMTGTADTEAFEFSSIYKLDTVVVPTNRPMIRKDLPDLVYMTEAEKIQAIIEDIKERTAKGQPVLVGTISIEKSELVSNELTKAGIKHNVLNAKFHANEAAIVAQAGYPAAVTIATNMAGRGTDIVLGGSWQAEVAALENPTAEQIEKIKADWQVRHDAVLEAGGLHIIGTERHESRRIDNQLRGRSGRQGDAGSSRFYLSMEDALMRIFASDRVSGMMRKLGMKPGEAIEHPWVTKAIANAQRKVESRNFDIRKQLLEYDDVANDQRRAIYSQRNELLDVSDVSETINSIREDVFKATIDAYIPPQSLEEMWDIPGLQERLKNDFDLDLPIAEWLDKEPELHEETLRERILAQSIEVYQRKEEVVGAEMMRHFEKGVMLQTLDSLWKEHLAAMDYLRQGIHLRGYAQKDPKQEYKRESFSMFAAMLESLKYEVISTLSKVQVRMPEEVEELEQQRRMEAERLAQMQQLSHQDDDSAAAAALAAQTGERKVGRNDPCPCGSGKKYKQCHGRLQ
Sequence of Sialic acid-binding Ig-like lectin 9 (Homo sapiens) (Q9Y336 whole entry): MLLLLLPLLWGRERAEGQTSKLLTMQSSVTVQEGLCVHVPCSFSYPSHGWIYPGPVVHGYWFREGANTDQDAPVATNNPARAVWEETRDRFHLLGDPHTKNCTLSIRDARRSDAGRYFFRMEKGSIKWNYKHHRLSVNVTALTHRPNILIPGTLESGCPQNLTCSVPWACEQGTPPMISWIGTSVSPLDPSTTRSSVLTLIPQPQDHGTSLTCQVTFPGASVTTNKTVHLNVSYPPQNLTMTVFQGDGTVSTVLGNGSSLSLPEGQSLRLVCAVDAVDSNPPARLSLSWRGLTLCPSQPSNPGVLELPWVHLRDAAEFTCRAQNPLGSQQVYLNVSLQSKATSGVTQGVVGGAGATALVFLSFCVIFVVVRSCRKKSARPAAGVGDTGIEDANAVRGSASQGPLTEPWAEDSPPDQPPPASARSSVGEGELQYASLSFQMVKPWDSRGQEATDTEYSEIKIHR

Structure (SMILES)	Percent Effect [1] [%]	Percent Effect [2] [%]	Percent Effect [3] [%]	Percent Effect [4] [%]	Percent Effect (Trypanosoma cruzi) [%]	Percent Effect [5] [%]	Percent Effect [6] [%]	Percent Effect (Homo sapiens) [%]	Percent Effect [7] [%]	Percent Effect [8] [%]	Percent Effect [9] [%]
O=C(O)C(c1ccc2c(c1)OCCO2)N1CCCCCC1 (stereo not drawn)	-4.06	5.33	0.637	5.42	-0.682	4.69	17.1	-7.93	9.29	13.6	-1.28
Cc1noc(NC(=O)c2ccc(Br)cc2)n1	-5.08	26.3	-4.88	4.49	6.44	1.44	16.3	70	8.37	28.4	-5.14
COCCNC(=O)c1sc(Nc2ccc(Cl)cn2)nc1C	-1.6	20	-8.36	6.95	0.589	-3.7	17.2	5.99	6.35	10.3	-10.7
Cc1ccsc1CNC(=O)NC1CCCc2c1cnn2CCO (stereo not drawn)	-6.41	2.67	2.26	2.19	-1.27	-3.12	13.4	-12.2	6.01	18.5	-4.15
NC(=O)c1csc(C(=O)N2CCCCC2Cn2cccn2)c1 (stereo not drawn)	-5.35	13.5	1.44	6.12	-0.279	-3.88	0.539	16.2	5.94	13.4	1.19
Cc1cnn(CCNCc2ccc(OCc3csc(C)n3)cc2)c1	-7.35	0	-1.8	8.64	10.2	-1.04	8.54	11.2	3.83	11.1	-5.91
COCCCn1c(CN2CCCC(O)C2)cnc1S(=O)(=O)C1CCCC1 (stereo not drawn)	-5.06	10.4	-2.5	10.5	4.62	-85.5	3.99	-9.18	3.23	11.1	-11
CNC(=O)CCc1cc(C)nc(C2CCCN2)c1 (stereo not drawn)	-6.62	14.9	6.02	1.63	2.17	-3.02	6.08	-9.75	2.15	11.7	-23.7
